Source: PubChem BioAssay
Hits are enriched below; roughly 7.4% of the tested compounds scored in any of these assays.
FLuc modulator = inhibits or activates purified firefly luciferase, miR-21 counter-screen; purified FLuc, Km substrates, luminescence inhibition; Potency, µM (series often up to 57.5 µM), without a hit: at the highest dose activity change, negative = inhibition, actives largely listed as inhibitors; 360,000 compounds, 6.9% hits;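 further: plate controls were vehicle for no effect and reference inhibitor for full effect; nearly all actives have a fitted effect of over 55% in size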
Target sequence (P08659 whole entry, looked up): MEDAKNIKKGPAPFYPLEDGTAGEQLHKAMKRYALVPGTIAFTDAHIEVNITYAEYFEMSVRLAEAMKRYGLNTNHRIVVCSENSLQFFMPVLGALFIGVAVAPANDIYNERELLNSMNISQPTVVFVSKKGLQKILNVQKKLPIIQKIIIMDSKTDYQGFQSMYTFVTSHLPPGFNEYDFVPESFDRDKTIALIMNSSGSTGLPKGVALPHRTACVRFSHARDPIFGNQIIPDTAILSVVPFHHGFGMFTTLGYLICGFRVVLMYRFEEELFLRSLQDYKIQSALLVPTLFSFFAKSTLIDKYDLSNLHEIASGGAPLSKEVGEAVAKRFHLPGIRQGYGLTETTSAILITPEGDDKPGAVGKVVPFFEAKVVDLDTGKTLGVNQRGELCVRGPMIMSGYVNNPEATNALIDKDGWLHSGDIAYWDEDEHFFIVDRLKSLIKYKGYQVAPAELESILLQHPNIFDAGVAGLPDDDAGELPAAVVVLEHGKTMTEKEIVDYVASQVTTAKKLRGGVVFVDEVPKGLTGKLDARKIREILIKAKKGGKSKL
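Purified P. pyralis luciferase, 10 nM final, with Km-level 10 uM D-luciferin and 10 uM ATP in 50 mM Tris acetate pH 7.5, 10 mM Mg acetate, 0.01% Tween-20, 0.05% BSA; 6-point qHTS titration about 60 µM downward; luminescence read.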
SMN2 splice up = increases expression of the SMN2 splice variant; HEK293 SMN2-luciferase splicing reporter, luminescence, 30-36 h; Potency, µM (doses to about 46.1 µM), for inactives: at the top dose activity change, positive = activation, hits mostly activators; 210,000 compounds, 2.8% hits; AID 1458; further: % of control where 0% means no effect; nearly all actives have a fitted effect of over 55% in size
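qHTS luciferase splicing reporter: luminescence rises when SMN2 exon 7 is included in transfected HEK293 cells. Compound exposure lasted 30-36 h at 37C, with 4.5 mM final sodium butyrate as control, followed by a ONE-Glo read.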
NPC1 promoter act = NPC1 promoter activation. Huh7 NPC1 promoter luciferase reporter, 24 h. Potency, µM (doses to about 9.22 µM), for the others: at the highest dose activation, actives largely listed as activators. 320,000 compounds, 2.4% hits. AID 485313; further: % of control where 0% means no effect; nearly all actives have a fitted effect of over 60% in size
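Stably transfected Huh7 (NPC1 promoter→luciferase), 1500 cells/well in Opti-MEM + 10% FBS, 2 h settle, then compound 24 h at 37 °C. Luminescence after 10 min with Amplite reagent.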
ELG1 genotoxic = inducers of genotoxicity in HEK293T ELG1-luciferase cells | 330,000 compounds, 1.3% hits | Potency, µM (titrated, usually from 46 µM), for the others: at the highest dose activity change, positive = activation, usual class: activators | HEK293T ELG1-luciferase reporter, luminescence, 16 h; further: % of control where 0% means no effect; nearly all actives have a fitted effect of over 60% in size
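Step 1: seed 2,000 HEK293T ELG1-luciferase cells per well. Step 2: add compound or DMSO, incubate 16 hr at 37 °C. Step 3: ONE-Glo, 30 min at room temperature, read luminescence.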
Rab9 prom act = activators of Rab9 promoter; 320,000 compounds, 2.8% hits; Potency, µM (highest dose often 9.22 µM), inactives show at the highest dose activation, negative = inhibition, usual class: activators; Huh7 Rab9 promoter-luciferase reporter, luminescence, 24 h; further: % of control where 0% means no effect; nearly all actives have a fitted effect of over 60% in size
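Using Huh7 cells stably transfected with Rab9 promoter–luciferase, compounds were incubated 24 h at 37 °C, 5% CO2; luciferase luminescence was read 10 min after reagent addition.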
Starred values were filed as active, the others as inactive; ? = inconclusive; / = no result given; [ ] = another dose, or the depositor's remark. The call rests on the fitted dose curve; in most records, active means well fitted curve in the direction sought with a large enough effect; inconclusive means small, poorly fitted or top-dose-only effect, or another doubt; inactive means no such curve, though single readings can be large; an effect the other way counts as inactive or inconclusive. Potency means the concentration at half of the fitted maximal effect.

SMILES | FLuc modulator | SMN2 splice up | NPC1 promoter act | ELG1 genotoxic | Rab9 prom act
CCn1c(C)cc(C(=O)CN2C(=O)c3ccccc3S2(=O)=O)c1C | / | / | ? | 1% | ?
O=C(OCC(F)(F)F)[C@H](O)[C@@H](O)C(=O)OCC(F)(F)F | / | -4% | / | / | /
Cc1ccc(C2=N/C(=C\N(C)C)C(=O)O2)cc1 | 15µM* | 16% | ? | 15µM* | ?
O=C(NNc1ccc([N+](=O)[O-])cc1)Nc1ccccc1 | 21µM* | / | 3% | 3% | 0%
Cc1ccc(NC(=O)C(=O)Nc2ccccn2)cc1 | 0.54µM* | 1.6µM* | ? | ? | 0.32µM*
CCOC(=O)c1ccc2c(c1)N(CC(=O)Nc1ccc(C)cc1C)C(=O)c1ccccc1S2 | 5% | / | / | / | /
Cc1ccc2nc(-c3ccc(Cl)c(NC(=O)COc4cccc(C)c4C)c3)oc2c1 | 4.8µM* | ? | / | / | /
Cc1ccc(-c2nnc(Nc3ccc(Br)cc3)c3ccccc23)cc1S(=O)(=O)N1CCCCC1 | 1% | 4% | / | / | /
C/C(=N\NC(=O)c1ccc(CN2CCOCC2)cc1)c1cccc([N+](=O)[O-])c1 | 0% | -24% | 3% | -3% | -9%
CCCCOC(=O)c1ccc(Nc2ncnc3c2cnn3-c2cccc(C)c2)cc1 | -7% | / | / | / | /
O=Cc1cccc(OC(=O)/C=C/c2ccco2)c1 | 27µM* | / | ? | ? | 13%
COc1ccc(N2CCN(c3ncnc4onc(C)c34)CC2)cc1 | -2% | / | / | / | /
N#Cc1ccc(C(=O)NC2=NCCS2)cc1 | ? | / | ? | 16% | ?
O=C(Nc1cccc(-c2cnc3ccccc3n2)c1)c1cccc(NC(=O)c2ccco2)c1 | 11µM* | ? | 2% | -6% | 3%
Cc1ccc(C2=NN3C(C2)c2ccccc2OC32C(=O)Nc3ccccc32)cc1 (stereo not drawn) | 15µM* | ? | 2.5µM* | ? | ?
CCCc1cc(C(=O)Nc2cc(C)on2)no1 | 21µM* | 5% | 2% | ? | -5%
CC(=O)c1cccc(N=Cc2c(O)ccc3ccccc23)c1 | ? | / | -1% | 0% | 4%
Nc1nc(SCc2ccccc2)[nH]c(=O)c1-c1ccccc1 | 19µM* | 13µM* | ? | 12µM* | ?
CCN(CC)c1ccc(NC(=O)COC(=O)c2cccs2)cc1 | 12µM* | -3% | -1% | -1% | 2%
C=Cc1ccc(N=Cc2c(O)ccc3ccccc23)cc1 | 19µM* | / | -3% | -2% | -3%
CN(C)c1ccc(/C=N/NC(=O)c2ccnn2C)cc1 | 5.4µM* | / | 2.5µM* | ? | 0.5µM*
Cc1c(CC(=O)NCCC(=O)O)c(=O)oc2cc3occ(-c4ccccc4)c3cc12 | 15µM* | / | -2% | 1% | 7%
Cc1ccc(/C=c2\sc3nc(-c4ccco4)nn3c2=O)o1 | ? | 14% | 5% | -5% | -1%
Cc1cccc(-n2c(C)cc(/C=N\NC(=O)c3ccco3)c2C)c1 | 9.5µM* | 13% | ? | ? | 1.1µM*
O=S(=O)(c1ccc2c(c1)OCCO2)N1CCN(c2nc3ccccc3s2)CC1 | 1% | -26% | -5% | -5% | 0%
SMILES | FLuc modulator | SMN2 splice up | NPC1 promoter act | ELG1 genotoxic | Rab9 prom act
C/C(=N\Nc1ccc(C)c(Cl)c1)c1cccnc1 | 15µM* | / | ? | 17% | ?
CC1=C(/C=C/C(C)=C/C=C/C(C)=C/C=O)C(C)(C)CCC1 | / | 3% | / | / | /
Cc1ccc2oc(Nc3nc(C)c(C)c(C)n3)nc2c1 | 11µM* | / | 1.6µM* | ? | 2.5µM*
COc1ccc(NC(=O)Nc2ccccc2SC)cc1OC | 19µM* | / | 22% | 14% | ?
Cc1ccc(-n2ncc3c(N4CCCC(C)C4)ncnc32)c(C)c1 (stereo not drawn) | 7.6µM* | / | 3.2µM* | ? | 2µM*
C/C(Cl)=C/CCl | / | -4% | / | / | /
CC1CCN(c2nnc(-c3cccs3)c3ccccc23)CC1 | 9.5µM* | -1% | 0% | 6% | 8%
Cc1ccc(SCCC(=O)N2CCC(C(N)=O)CC2)cc1 | -8% | / | 14% | ? | 11%
COc1ccc(-c2oc3cc(O)c(OC)c(O)c3c(=O)c2OC)cc1 | 19µM* | / | -20% | 18% | -1%
Fc1ccc(N/N=C/C=C/c2ccccc2)c(F)c1 | 27µM* | ? | ? | ? | ?
c1ccc(COc2ccc(-c3csnn3)cc2)cc1 | 2.4µM* | ? | 1.8µM* | 26% | 2.8µM*
COc1ccccc1N1CCN(c2ccc(-c3ccccc3)nn2)CC1 | 0.76µM* | ? | ? | ? | 0.28µM*
O=C(Nc1ccc2c(c1)oc1ccccc12)c1ccc2c(c1)OCO2 | ? | 11% | ? | ? | ?
COc1ccc(N2CCN(C(=O)c3ccc(-c4nc(COc5ccccc5)c(C)o4)cc3)CC2)cc1 | -11% | / | / | / | /
Cc1ccc(Nc2c(-c3ccccc3)nc3cnccn23)cc1 | -3% | 7% | 0% | 2% | -7%
Cc1ccc(NC(=O)c2sc(-n3nc(C)c(CCC(C)C)c3C)nc2C)cc1C | -1% | / | / | / | /
C=CCc1cccc(C=Nc2cccn3cc(-c4ccccc4)nc23)c1O | -17% | 25µM* | ? | ? | ?
CC(=O)Nc1ccc(/C(C)=N/Nc2nc(Nc3ccccc3)nc(N3CCOCC3)n2)cc1 | 17µM* | / | -1% | -2% | -3%
COc1ccc(C(=O)NCc2nnc(SCC(=O)Nc3ccccc3OC)n2C)cc1 | 15µM* | 6% | -4% | 2% | -6%
COc1ccc(-n2c(-c3cccc(F)c3)nc3c(cnn3-c3ccc(C)cc3)c2=O)cc1 | 4% | -6% | / | / | /
COc1ccccc1CNC(=O)CN1c2cccc3cccc(c23)S1(=O)=O | 24µM* | / | 1% | -1% | -7%
Cc1cc(/C=N\NC(=O)c2cccs2)c(C)n1-c1ccc2ncccc2c1 | 1.3µM* | ? | 2.8µM* | ? | 1.8µM*
COc1ccc(Cn2ccc3nc(C)c(C(=O)Nc4ccc(OC(F)(F)F)cc4)cc3c2=O)cc1 | 1% | / | / | / | /
COc1ccc(-c2noc(-c3ccc4c(c3)OCO4)n2)cc1 | 0.95µM* | 8.9µM* | 0.79µM* | ? | 1.1µM*
COC(=O)c1c(SC)nc2ccccc2c1OCc1ccc(C)cc1C | 4% | / | / | / | /
COc1ccc(C(=O)COC(=O)c2cncc(Br)c2)cc1 | ? | / | 1% | -2% | -4%
Cc1ccc2oc(-c3cccc(NC(=O)/C=C/c4cccc([N+](=O)[O-])c4)c3C)nc2c1 | 3.4µM* | 13µM* | ? | 0% | 4.5µM*
O=C(CS(=O)(=O)c1cccc2nsnc12)Nc1ccc(F)cc1F | -2% | / | / | / | /
CSc1ccc(CNC(=O)CCc2c(C)nn(-c3ccc(N4CCCC4)nn3)c2C)cc1 | -9% | / | / | / | /
CCOC(=O)C(Cc1c[nH]c2ccccc12)NC(=O)COc1ccc(Cl)c(C)c1 (stereo not drawn) | -13% | -12% | / | / | /
